Experimental data published in PubChem BioAssay (NCATS).
Records with an inconclusive call do not appear. Activity calls are given as the source filed them. Calls follow the shape of the dose curve; as a rule, active = well fitted curve in the direction sought with a large enough effect; inconclusive = small, poorly fitted or top-dose-only effect, or another doubt; inactive = no such curve, though single readings can be large; an effect the other way counts as inactive or inconclusive.

Assays:
[1] = Cellular Toxicity (caspase-3) HepG2 (AID 654);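 also: cells exposed to compound for 16 hours before reading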
How it was run: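 Concentration-response AC50 values reflect caspase-3/7 induction in HepG2 cells after 16 hours of compound exposure, quantified by luminescence from liberated aminoluciferin and referenced to 100 uM tamoxifen as full stimulation.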

[2] = Cellular Toxicity (caspase-3) Jurkat (AID 655);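 also: cells exposed to compound for 16 h at 37 °C before reading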
How it was run: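 Jurkat cells (5000/well) in complete medium exposed 16 h at 37 C; caspase-3/7 activity read by Caspase-Glo luminescence after 20 min at room temperature. Normalized to DMSO and 100 uM tamoxifen; AC50 from Hill fits.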

[3] = Cellular Toxicity (caspase-3) HUV-EC-C (AID 656)
How it was run: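 HUV-EC-C cells (1000/well) in complete medium, compound-treated 16 h at 37 °C; caspase-3/7 activity read by Caspase-Glo 3/7 luminescence. Normalized to DMSO (basal) and 100 uM tamoxifen (100%); AC50 from Hill-equation concentration-response fits.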

[4] = Cellular Toxicity (caspase-3) SHSY5Y (AID 657)
How it was run: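 SH-SY5Y human neuroblastoma cells, 1500/well, exposed to compound for 16 hours at 37 °C in complete medium. Caspase-3/7 activity read by Caspase-Glo luminescence after 1 hr at room temperature, normalized to DMSO and 10 uM staurosporine; AC50 from Hill fit.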

[5] = Cellular Toxicity (caspase-3) BJ (AID 658)
How it was run: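 Caspase-Glo 3/7 luminescence, read 1 hr after reagent at room temperature, in normal BJ fibroblasts exposed 16 hours at 37 °C. AC50 values from Hill-equation concentration-response, scaled between DMSO basal and 10 uM staurosporine as 100%.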

[6] = Cellular Toxicity (caspase-3) MRC-5 (AID 659)
How it was run: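 Luminescent Caspase-Glo 3/7 read-out (1 h, room temperature) after a 16 h, 37 °C compound exposure of MRC-5 lung fibroblasts at 1500 cells/well. Concentration-response AC50 from Hill equation; 0% DMSO, 100% 10 uM staurosporine.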

[7] = Cellular Toxicity (caspase-3) Mesangial (AID 660);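 also: cells exposed to compound for 16 h before the caspase read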
How it was run: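 AC50 values come from Hill-equation fits of caspase 3/7 activation, measured as Caspase-Glo luminescence in human glomerular mesangial cells exposed to compound for 16 h at 37 °C; 100% set by 100 uM tamoxifen.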

[8] = Cellular Toxicity (caspase-3) SK-N-SH (AID 661)
How it was run: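 Apoptosis readout in SK-N-SH neuroblastoma: Caspase-Glo 3/7 luminescence following 16 hr treatment in complete culture medium. Normalization used DMSO and 10 uM staurosporine controls.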

[9] = Cellular Toxicity (caspase-3) H-4-II-E (AID 663);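 also: cells exposed to compound for 16 hr before readout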
How it was run: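 Caspase 3/7 activation measured by luminescent aminoluciferin substrate cleavage after 16 hr compound treatment of H-4-II-E cells in complete medium. Increase normalized between DMSO (basal) and 100 uM tamoxifen (100%); Hill-equation AC50 from concentration-response.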

[10] = Cellular Toxicity (caspase-3) Hek293 (AID 664);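 also: cells exposed to compound for 16 h at 37 °C before readout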
How it was run: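 Apoptosis readout: Caspase-Glo 3/7 signal in human HEK293 cells following 16-hour compound incubation. Responses scaled between DMSO baseline and 100 uM tamoxifen.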

Measured: outcome

C[C@@H]1C[C@H]2[C@@H]3CCC4=CC(=O)C=C[C@]4(C)[C@@]3(F)[C@@H](O)C[C@]2(C)[C@@]1(O)C(=O)CO
inactive: all assays above
